Results as given in PubChem BioAssay (Tox21).
Results filed as inconclusive are left out. Activity calls are given as the source filed them. Unless noted, calls come from the whole dose curve; as a rule, active = well fitted curve in the direction sought with a large enough effect in the repeat runs; inconclusive = weak or mixed curves; inactive = no such curve, though single readings can be large; an effect the other way counts as inactive or inconclusive.

Legend:
[1] = A CellTox Green Cytotoxicity Assay to monitor cytotoxicity in HepG2 cells - 0 hour (AID 1224882); note: nearly all actives have a fitted effect of over 35% in size
Summary of the method: (§1)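 HepG2 cells were seeded together with the CellTox Green dye at 600 cells/well, left 5 h at 37 C/5% CO2, then given compounds in DMSO. Fluorescence from dye bound to dead-cell DNA was read repeatedly over 40 h of treatment at 37 C.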

[2] = A CellTox Green Cytotoxicity Assay to monitor cytotoxicity in HepG2 cells - 32 hour (AID 1224883); note: nearly all actives have a fitted effect of over 50% in size
Summary of the method: as §1

[3] = A CellTox Green Cytotoxicity Assay to monitor cytotoxicity in HEK293 cells - 8 hour (AID 1224884); note: nearly all actives have a fitted effect of over 35% in size
Summary of the method: (§2)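 HEK293 cells premixed with CellTox Green dye were seeded at 600 cells/well and left 5 h at 37 C/5% CO2 before pin transfer of 23 nL compound in DMSO. Fluorescence from dye bound to dead-cell DNA was read during 40 h treatment.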

[4] = qHTS RealTime-Glo MT Cell Viability Assay in HepG2 cells - 16 hour (AID 1224885); note: nearly all actives have a fitted effect of over 50% in size
Summary of the method: (§3)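 HepG2 suspension premixed with RealTime-Glo reagents is plated at 600 cells per well and left 5 h at 37 C/5% CO2. Compounds in DMSO then go in, and bioluminescence reflecting viable cell number is recorded over 40 h.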

[5] = qHTS RealTime-Glo MT Cell Viability Assay in HEK293 cells - 24 hour (AID 1224886); note: top concentration of the series differs between compounds; nearly all actives have a fitted effect of over 50% in size
Summary of the method: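 Reads taken at 0, 8, 16, 24, 32 and 40 h from the same wells. HEK293 cells (600/well) carried RealTime-Glo reagents from seeding, with compound added after a 5 h settle at 37 C.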

[6] = qHTS RealTime-Glo MT Cell Viability Assay in HEK293 cells - 8 hour (AID 1224887); note: top concentration of the series differs between compounds; nearly all actives have a fitted effect of over 50% in size
Summary of the method: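 HEK293 cells mixed with RealTime-Glo reagents (NanoLuc plus cell-permeant prosubstrate) at 600 cells/well, preincubated 5 h at 37 C/5% CO2, then given 23 nL compound in DMSO. Nonlytic luminescence from viable cells was read at 0, 8, 16, 24, 32 and 40 h.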

[7] = A CellTox Green Cytotoxicity Assay to monitor cytotoxicity in HEK293 cells - 16 hour (AID 1224888); note: nearly all actives have a fitted effect of over 35% in size
Summary of the method: as §2

[8] = qHTS RealTime-Glo MT Cell Viability Assay in HepG2 cells - 0 hour (AID 1224889); note: nearly all actives have a fitted effect of over 50% in size
Summary of the method: as §3

[9] = A CellTox Green Cytotoxicity Assay to monitor cytotoxicity in HepG2 cells - 8 hour (AID 1224890); note: nearly all actives have a fitted effect of over 45% in size
Summary of the method: as §1

[10] = qHTS assay to identify small molecule antagonists of the estrogen receptor alpha (ER-alpha) signaling pathway using the BG1 cell line in the presence of 0.1 nM 17-beta-estradiol - cell viability counter screen (AID 1259241); note: nearly all actives have a fitted effect of over 40% in size
Summary of the method: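 VM7Luc4E2 cells (endogenous full-length ER-alpha, 4xERE-luciferase), cultured 5 days in charcoal-stripped serum, exposed to compounds with 0.1 nM 17beta-estradiol (final) for 22 hr at 37C. Viability read in same wells as live-cell protease fluorescence after 30 min.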

[11] = qHTS assay to identify small molecule antagonists of the androgen receptor (AR) signaling pathway using the MDA cell line in the presence of 0.5 nM R1881 - cell viability counter screen (AID 1259242); note: nearly all actives have a fitted effect of over 45% in size
Summary of the method: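 MDA-kb2 cells (human breast carcinoma, stably carrying MMTV-luciferase reporter) were exposed to compounds with 0.5 nM R1881 (final) for 16 hr at 37C, 0% CO2; viability then read as live-cell protease fluorescence (CellTiter-Fluor, 30 min) in the same wells.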

[12] = qHTS assay to identify small molecule HDAC inhibitors (AID 1259364); note: top concentration of the series differs between compounds; nearly all actives have a fitted effect of over 45% in size
Summary of the method: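 Wild-type HCT-116 cells were plated overnight, exposed to compounds for 2 h at 37 °C, then given HDAC-Glo class I/II luminogenic reagent for 30 min at room temperature before luminescence was read.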

[13] = qHTS assay to identify small molecule HDAC inhibitors - cell viability counter screen (AID 1259365)
Summary of the method: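 Wild-type HCT-116 cells, 1,500/well, cultured overnight, then compound-treated 2 h at 37 C. Viability measured as ATP luminescence with CellTiter-Glo after 30 min at room temperature.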

[14] = qHTS assay to identify small molecule agonists of the sonic hedgehog signaling (Shh) pathway - cell viability counter screen (AID 1259366); note: nearly all actives have a fitted effect of over 50% in size
Summary of the method: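 NIH/3T3-derived Gli1-Luc reporter cells, 2,000 per well, received compound after 4 h and were treated about 23 h at 37C. Viability measured in the same wells by CellTiter-Fluor fluorescence after 1 h.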

[15] = qHTS assay to identify small molecule antagonists of the sonic hedgehog signaling (Shh) pathway - cell viability counter screen (AID 1259367); note: nearly all actives have a fitted effect of over 55% in size
Summary of the method: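 Using CellTiter-Fluor, viability of Gli1-Luc reporter 3T3 cells is read by fluorescence in the wells used for the Shh luciferase assay. Treatment lasts 23 hr with conditioned medium, then reagent 1 hr at 37C.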

[16] = qHTS assay to identify small molecule agonists of the sonic hedgehog signaling (Shh) pathway (AID 1259368; calls by dose curve; note: series mostly up to about 92 µM; nearly all actives have a fitted effect of over 15% in size)
Summary of the method: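 NIH/3T3-derived 3T3Gli1-Luc cells carrying a stably integrated Gli1 response element–firefly luciferase reporter were plated, left 4 hr at 37 C, then given compounds in DMSO for 24 hr. Luminescence was read 30 min after adding luciferase reagent.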

[17] = qHTS assay to identify small molecule antagonists of the sonic hedgehog signaling (Shh) pathway (AID 1259369; calls by dose curve; note: nearly all actives have a fitted effect of over 45% in size)
Summary of the method: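 NIH/3T3-derived 3T3Gli1-Luc cells with stably integrated Gli1-Luc reporter were preincubated 4hr at 37 C, then given compounds in DMSO plus Shh conditioned medium and incubated 24hr. Firefly luciferase luminescence read after 30min reagent at room temperature.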

[18] = target: Androgen receptor (Homo sapiens) (UniProt P10275); assay: qHTS assay to identify small molecule antagonists of the androgen receptor (AR) signaling pathway using the MDA cell line in the presence of 0.5 nM R1881 (AID 1259243); note: nearly all actives have a fitted effect of over 50% in size
Summary of the method: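 MDA-kb2 human breast carcinoma cells carrying an MMTV-luciferase reporter (AR- and GR-responsive) were plated, rested 5 hr at 37C, dosed with compounds, then stimulated with 0.5 nM R1881 (final) for 16 hr; luminescence was read after ONE-Glo.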

[19] = target: Estrogen receptor (Homo sapiens) (UniProt P03372); assay: qHTS assay to identify small molecule antagonists of the estrogen receptor alpha (ER-alpha) signaling pathway using the BG1 cell line in the presence of 0.1 nM 17-beta-estradiol (AID 1259244); note: nearly all actives have a fitted effect of over 50% in size
Summary of the method: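 VM7Luc4E2 cells (endogenous full-length ER-alpha, stable 4xERE-luciferase) were grown 5 days in phenol red-free medium with charcoal-stripped FBS, then exposed 22 h at 37C to compounds plus 0.1 nM (final) 17beta-estradiol; ONE-Glo luminescence read-out.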

[20] = qHTS assay to identify small molecule phospholipidosis (PLD) inducers (AID 1259344; active = well fitted curve in the direction sought with a large enough effect; an effect the other way counts as inactive or inconclusive)
Summary of the method: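 Fluorescent phospholipid staining (LipidTOX Red) measured by automated microscopy in fixed HepG2 cells after 24 h treatment; nuclei counterstained with Hoechst 33342; amiodarone as reference inducer.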
% is set by controls: 0 for no effect and ±100 for the full control effect.

Sequence of Estrogen receptor (Homo sapiens) (P03372 whole entry, looked up): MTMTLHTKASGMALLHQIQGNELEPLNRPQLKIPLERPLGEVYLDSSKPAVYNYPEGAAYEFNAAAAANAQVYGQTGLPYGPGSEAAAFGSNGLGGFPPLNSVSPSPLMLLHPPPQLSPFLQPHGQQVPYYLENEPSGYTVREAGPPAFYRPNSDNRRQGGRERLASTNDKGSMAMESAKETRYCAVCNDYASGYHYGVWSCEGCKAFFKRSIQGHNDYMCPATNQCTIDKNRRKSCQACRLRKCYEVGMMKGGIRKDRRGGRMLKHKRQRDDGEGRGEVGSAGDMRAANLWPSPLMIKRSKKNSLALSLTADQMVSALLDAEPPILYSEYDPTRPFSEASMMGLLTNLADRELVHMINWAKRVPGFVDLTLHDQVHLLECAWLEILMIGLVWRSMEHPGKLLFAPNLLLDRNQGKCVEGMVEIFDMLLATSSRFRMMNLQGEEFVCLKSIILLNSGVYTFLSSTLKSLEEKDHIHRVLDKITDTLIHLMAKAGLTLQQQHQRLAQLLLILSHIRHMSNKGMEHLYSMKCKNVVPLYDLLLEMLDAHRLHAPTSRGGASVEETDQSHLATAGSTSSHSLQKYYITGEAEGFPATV
Sequence of Androgen receptor (Homo sapiens) (P10275 whole entry, looked up): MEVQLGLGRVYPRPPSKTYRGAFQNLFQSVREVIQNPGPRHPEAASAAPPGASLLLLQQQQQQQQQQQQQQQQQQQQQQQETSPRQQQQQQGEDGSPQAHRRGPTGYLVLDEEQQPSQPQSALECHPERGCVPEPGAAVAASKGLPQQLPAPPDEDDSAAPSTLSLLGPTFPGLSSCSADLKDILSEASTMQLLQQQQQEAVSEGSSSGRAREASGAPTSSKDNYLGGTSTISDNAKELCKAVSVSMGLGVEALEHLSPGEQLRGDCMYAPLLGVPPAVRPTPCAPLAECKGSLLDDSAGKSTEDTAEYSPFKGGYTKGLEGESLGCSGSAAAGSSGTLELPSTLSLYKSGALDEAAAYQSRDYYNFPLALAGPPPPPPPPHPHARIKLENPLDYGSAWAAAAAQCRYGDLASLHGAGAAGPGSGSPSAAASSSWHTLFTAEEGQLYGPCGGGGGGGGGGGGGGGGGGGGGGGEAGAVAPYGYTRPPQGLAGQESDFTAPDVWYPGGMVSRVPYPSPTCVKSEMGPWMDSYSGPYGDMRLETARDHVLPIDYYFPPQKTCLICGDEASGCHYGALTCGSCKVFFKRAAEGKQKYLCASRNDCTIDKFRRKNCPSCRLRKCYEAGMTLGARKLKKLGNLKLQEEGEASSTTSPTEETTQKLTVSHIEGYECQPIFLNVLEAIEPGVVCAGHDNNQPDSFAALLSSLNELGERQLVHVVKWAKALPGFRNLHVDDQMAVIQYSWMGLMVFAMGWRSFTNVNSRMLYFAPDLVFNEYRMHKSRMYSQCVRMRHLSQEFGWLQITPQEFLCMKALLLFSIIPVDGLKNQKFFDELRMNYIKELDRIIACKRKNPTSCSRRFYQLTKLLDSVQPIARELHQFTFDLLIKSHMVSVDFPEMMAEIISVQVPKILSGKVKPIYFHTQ

CC12CCC(C(=O)C1=O)C2(C)C (stereo not drawn)
inactive: Potency [1] | Potency [2] | outcome [3] | outcome [4] | Potency [5] | Potency [6] | outcome [7] | Potency [8] | outcome [9] | outcome [10] | outcome [11] | Potency [12] | outcome [13] | Potency [14] | Potency [15] | outcome [16] | Potency [17]

Clc1cc(Cl)c(Cl)nc1Cl
inactive: Potency [1] | Potency [2] | outcome [3] | outcome [4] | Potency [5] | Potency [6] | outcome [7] | Potency [8] | outcome [9] | outcome [10] | outcome [11] | Potency [12] | outcome [13] | Potency [14] | Potency [15] | outcome [16] | Potency [17]

Cc1coc2ccccc2c1=O
inactive: Potency [1] | Potency [2] | outcome [3] | Potency [5] | Potency [6] | outcome [7] | Potency [8] | outcome [9] | outcome [10] | outcome [11] | Potency [18] | Potency [12] | outcome [13] | Potency [14] | Potency [15] | outcome [16] | Potency [17]

C[N+](C)(C)CCCCCCCCCC[N+](C)(C)C
inactive: Potency [1] | Potency [2] | outcome [3] | Potency [5] | Potency [6] | outcome [7] | Potency [8] | outcome [9] | outcome [10] | outcome [11] | outcome [19] | outcome [20] | Potency [12] | outcome [13] | Potency [14] | Potency [15] | outcome [16]

CCCC(C)C(=O)OCC (stereo not drawn)
inactive: Potency [1] | Potency [2] | outcome [3] | outcome [4] | Potency [5] | Potency [6] | outcome [7] | outcome [9] | outcome [10] | outcome [11] | outcome [19] | outcome [13] | Potency [14] | Potency [15] | outcome [16]

CC1=CCC(O)(C(C)C)CC1 (stereo not drawn)
inactive: Potency [1] | Potency [2] | outcome [3] | outcome [4] | Potency [5] | Potency [6] | outcome [7] | outcome [9] | outcome [10] | outcome [11] | outcome [19] | Potency [12] | outcome [13] | Potency [14] | Potency [15] | outcome [16] | Potency [17]

CCCCN1C=CN(C)C1
inactive: cytotoxicity [1] -12.1% [at 15.8 µM] | cytotoxicity increase [2] -19.6% [at 15.8 µM] | cytotoxicity increase [3] -6.47% [at 15.8 µM] | activity change, negative = cytotoxic [4] 3.26% [at 15.8 µM] | activity change, negative = cytotoxicity [5] 9.28% [at 15.8 µM] | activity change, negative = cytotoxicity [6] 5.36% [at 15.8 µM] | activity change [7] -9.59% [at 15.8 µM] | cytotoxicity increase [9] -8.5% [at 15.8 µM] | activity change, negative = cytotoxicity [10] 0.391% [at 19 µM] | viability change, negative = cytotoxic [11] 0.923% [at 19 µM] | activity change, negative = inhibition [19] 8.85% [at 19 µM] | activity change, negative = inhibition [12] -8.42% [at 19 µM] | activity change, negative = cytotoxicity [13] 5.24% [at 19 µM] | viability change, negative = cytotoxic [14] 3.43% [at 19 µM] | viability change, negative = cytotoxic [15] 0.731% [at 19 µM] | activity change [16] 1.75% [at 18.9 µM]

CCCCc1ccc2c(n1)[C@@H](c1ccc(OC)cc1C[C@H](C)C(=O)O)[C@H](C(=O)O)[C@H]2c1ccc2c(c1)OCO2
inactive: Potency [1] | Potency [2] | outcome [3] | Potency [5] | Potency [6] | outcome [7] | Potency [8] | outcome [9] | outcome [10] | outcome [11] | outcome [19] | Potency [12] | outcome [13] | Potency [14] | Potency [15] | outcome [16] | Potency [17]
